Measured values reported in PubChem BioAssay AID463173 (ICCB-Longwood Screening Facility, Harvard Medical School, 2010).
About 4,300 (8.3%) of roughly 52,000 compounds were called active. Only a selection was taken, and actives are over-represented in it overall. Values without a mark were called inactive. Cut-off read from the data, not from the text of the source: active = survival mostly below about 52% (no sharp cut-off); inactive = mostly above about 56%.

tested on: DeltatarO mutant; experiment: growth inhibition of S. aureus wild type versus tarO mutant, primary screen, teichoic acid synthesis inhibitors, RN4220, OD600 (AID 463173); conditions: OD600, 18 h, stronger effect = lower value, screened at 18.75 µg/mL (by protocol)

Point of comparison: CCOc1ccccc1NC(=O)c1c(NC(=O)C(C)Oc2ccc(Cl)cc2)sc2c1CCCCC2 (stereo unspecified), survival 83%. Against it:
- CC1C(=O)CCNC1c1ccccc1 (stereo unspecified) — lower, 65%
- O=C(O)c1ccc(N=NSCCO)cc1 — lower, 79%
- COc1ccc(-n2nc(C(=O)NCCc3cccc(C)c3)c3c4ccccc4n(C)c3c2=O)cc1Cl — higher, 89%
- Cn1c(=O)c2c(nc(SCC(=O)Nc3ccc(OC(F)(F)F)cc3)n2Cc2cccc(C(F)(F)F)c2)n(C)c1=O — higher, 86%
- COc1ccc(Cl)cc1NC(=O)c1sc2nc(-c3ccc(OC)c(OC)c3)ccc2c1N — higher, 124%
- COc1cccc(-c2ccc3c(N)c(C(=O)Nc4ccc(Cl)cc4F)sc3n2)c1 — lower, 59%
- O=S(=O)(c1ccccc1)c1nc(-c2ccccc2F)oc1N1CCOCC1 — lower, 71%
- O=S(=O)(c1ccccc1)c1nc(-c2ccc(Cl)cc2Cl)oc1N1CCCCCC1 — lower, 49%
- O=S(=O)(c1ccccc1)c1nc(-c2ccc(Cl)cc2Cl)oc1N1CCCCC1 — higher, 90%
- O=S(=O)(Nc1ccc(-c2ccc(N3CCCC3)nn2)cc1)c1cc(F)ccc1F — higher, 96%
- Cc1ccc(-c2nc(CS(=O)CC(=O)N3CCN(c4ccccc4)CC3)c(C)o2)cc1 (stereo unspecified) — lower, 62%
- CC(C)(C)OC(=O)N1CCC(c2c(C(=O)NCc3ccccc3)cnn2-c2cccc(F)c2)CC1 — higher, 108%
- O=C(/C=C\c1ccc2c(c1)OCO2)NC1CC(=O)N(c2ccccc2)C1 (stereo unspecified) — higher, 134%
- CN(C)c1ccc(NC(=O)CC(NCc2cccnc2)C(=O)O)cc1 (stereo unspecified) — lower, 76%
- CC(=O)c1cccc(NC(=O)CN2C=NS(=O)(=O)c3ccc(C)cc32)c1 — higher, 89%
- COc1ccc(-c2csc3nc(-c4ccc(F)cc4)oc(=O)c23)cc1 — lower, 61%
- O=C(NCc1ccc2c(c1)OCO2)c1ccc2c(c1)N(Cc1cccc(Cl)c1)C(=O)c1ccccc1S2 — higher, 84%
- O=C(NCc1cccs1)C1CCN(C(=O)N2CCOc3ccccc32)CC1 — higher, 107%
- COc1ccc(NS(=O)(=O)c2cc3[nH]c(=O)c(=O)[nH]c3cc2C)cc1Cl — higher, 94%
- Cc1cc(C)cc(NS(=O)(=O)c2cc3[nH]c(=O)c(=O)[nH]c3cc2C)c1 — higher, 87%
- O=C1C2C(C(=O)N1CCO)C1C=CC2C12CC2 (stereo unspecified) — higher, 100%
- CCOc1ccccc1CNC(=O)c1[nH]c2ccccc2c1Sc1ccccc1 — lower, 72%
- COc1cccc(NC(=O)/C(C#N)=C\c2cn(Cc3ccc(C)cc3)c3ccccc23)c1 — higher, 90%
- COC(=O)c1c(NC(=O)C(C)Oc2ccc(Cl)cc2Cl)sc2c1CCCC2 (stereo unspecified) — lower, 46%
- COC(=O)c1c(NC(=O)COc2ccc(OC)cc2)sc2c1CCC(C)C2 (stereo unspecified) — lower, 66%
- COC(=O)c1c(NC(=O)Cc2cccs2)sc2c1CCCC2 — higher, 119%
- COC(=O)c1c(NC(=O)COc2cc(C)c(Cl)c(C)c2)sc2c1CCCC2 — higher, 147%
- COC(=O)c1c(NC(=O)c2ccc(Cl)c(Cl)c2)sc2c1CCCC2 — lower, 63%
- CCOC(=O)c1sc(NC(=O)C(C)Oc2ccc(OC)cc2)c(C(=O)OCC)c1C (stereo unspecified) — lower, 73%
- COC(=O)c1c(NC(=O)Nc2ccc(Cl)cc2)sc(C)c1C — lower, 74%
- COC(=O)c1c(NC(=O)COc2cc(C)ccc2C(C)C)sc2c1CCC(C)C2 (stereo unspecified) — lower, 61%
- Cc1ccc(S(=O)(=O)N2CCN(C(=O)c3c(C)nn(-c4ccccc4)c3Cl)CC2)cc1 — lower, 63%
- O=C(O)CCNC(=O)c1ccc(Br)o1 — lower, 72%
- Cc1ccccc1Nc1c(-c2ccc(N3CCOCC3)cc2)nc2ncccn12 — the same, 83%
- Cc1cccc(C)c1NC(=O)CN(C)S(=O)(=O)c1ccc2c(c1)n(C)c(=O)c(=O)n2C — higher, 89%
- O=c1c(S(=O)(=O)c2ccccc2)cn(Cc2cccc(F)c2)c2cc(N3CCOCC3)c(F)cc12 — lower, 78%
- COc1ccc(Cl)cc1NC(=O)c1c(NCc2ccc(C)o2)sc2c1CCCC2 — lower, 74%
- COc1ccc(Cl)cc1N(C)C(=O)c1ccc2c(=O)n3c(nc2c1)CCCCC3 — lower, 76%
- N#Cc1ccc(NC2=NS(=O)(=O)c3ccccc32)cc1 — lower, 68%
- O=C(NCCc1ccc(Cl)cc1)c1ccco1 — higher, 98%
- Cc1cc(OC(C)C(=O)Nc2sc3c(c2C(N)=O)CCCC3)ccc1Cl (stereo unspecified) — lower, 59%
- COC(=O)c1c(NC(=O)c2ccccc2C(=O)O)sc2c1CCCC2 — higher, 92%
- CCOC(=O)c1c(NC(=O)COc2c(C)cc(Cl)cc2Cl)sc2c1CCCC2 — lower, 53%
- CCOc1ccccc1NC(=O)c1c(NC(=O)C(C)Oc2cccc(Cl)c2)sc2c1CCCCC2 (stereo unspecified) — lower, 64%
- COC(=O)c1c(NC(=O)COc2ccc(C(C)C)cc2)sc2c1CCCC2 — lower, 47%
- CCNC(=O)c1c(NC(=O)COc2ccc(F)cc2)sc2c1CCCC2 — lower, 59%
- COC(=O)c1c(NC(=O)c2ccc(OC)cc2OC)sc2c1CCCCC2 — lower, 47%

COc1cccc(-c2ccc3c(N)c(C(=O)c4ccc(Cl)cc4)sc3n2)c1 was tested, and the survival was 30% (active).
For Cc1ccc(S(=O)(=O)c2nc(-c3ccccc3Cl)oc2N2CCCCCC2)cc1, the survival was 25% (active).
With Cc1ccc(S(=O)(=O)c2nc(-c3ccccc3F)oc2N2CCCCC2)cc1 the survival was 32% (active).
In the case of O=S(=O)(c1ccccc1)c1nc(-c2ccccc2Cl)oc1N1CCCCCC1, the survival is reported as 27% (active).
For COc1cc(NS(=O)(=O)c2cc3[nH]c(=O)[nH]c3cc2C)cc(OC)c1OC, the survival was 37% (active).
For COC(=O)c1c(NC(=O)C(C)Oc2ccc(Cl)c(C)c2)sc(C)c1C (stereo unspecified), the survival was 15% (active).
In the case of CCCc1ccc(OC(C)C(=O)Nc2sc3c(c2C(=O)OC)CCCCC3)cc1 (stereo unspecified), the survival is reported as 9% (active).
For COC(=O)c1c(NC(=O)COc2c(C)cccc2C)sc2c1CCCC2, the survival was 2% (active).
In the case of COC(=O)c1c(NC(=O)COc2c(C)ccc(C)c2C)sc2c1CCC(C)C2 (stereo unspecified), the survival is reported as 22% (active).
COC(=O)c1c(NC(=O)c2c(OC)cccc2OC)sc2c1CCCC2 was tested, and the survival was 13% (active).
In the case of CCCc1ccc(OCC(=O)Nc2sc3c(c2C(=O)OC)CCCCC3)cc1, the survival is reported as 38% (active).
With CCOC(=O)c1c(NC(=O)C(C)Oc2ccc(Cl)c(C)c2)sc2c1CCCC2 (stereo unspecified) the survival was 42% (active).
With Cc1ccccc1NC(=O)c1c(NC(=O)C(C)Oc2cccc(Cl)c2)sc2c1CCCC2 (stereo unspecified) the survival was 40% (active).
